# Results as given in PubChem BioAssay AID488969 (Vanderbilt High Throughput Screening Facility, 2010).
# In all, about 110,000 compounds were measured (“z-score”: median about -0.1, highest 2% from about 2 on). Shown is part of a subset that was picked to be rich in the highest values. Activity calls are given as the source filed them.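 How the source made its calls: active means z-score in the third read window above 3 or below -3; inactive means the rest.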
# Target: Metabotropic glutamate receptor 8 (Rattus norvegicus) (UniProt P70579)
# Sequence (P70579 whole entry, looked up): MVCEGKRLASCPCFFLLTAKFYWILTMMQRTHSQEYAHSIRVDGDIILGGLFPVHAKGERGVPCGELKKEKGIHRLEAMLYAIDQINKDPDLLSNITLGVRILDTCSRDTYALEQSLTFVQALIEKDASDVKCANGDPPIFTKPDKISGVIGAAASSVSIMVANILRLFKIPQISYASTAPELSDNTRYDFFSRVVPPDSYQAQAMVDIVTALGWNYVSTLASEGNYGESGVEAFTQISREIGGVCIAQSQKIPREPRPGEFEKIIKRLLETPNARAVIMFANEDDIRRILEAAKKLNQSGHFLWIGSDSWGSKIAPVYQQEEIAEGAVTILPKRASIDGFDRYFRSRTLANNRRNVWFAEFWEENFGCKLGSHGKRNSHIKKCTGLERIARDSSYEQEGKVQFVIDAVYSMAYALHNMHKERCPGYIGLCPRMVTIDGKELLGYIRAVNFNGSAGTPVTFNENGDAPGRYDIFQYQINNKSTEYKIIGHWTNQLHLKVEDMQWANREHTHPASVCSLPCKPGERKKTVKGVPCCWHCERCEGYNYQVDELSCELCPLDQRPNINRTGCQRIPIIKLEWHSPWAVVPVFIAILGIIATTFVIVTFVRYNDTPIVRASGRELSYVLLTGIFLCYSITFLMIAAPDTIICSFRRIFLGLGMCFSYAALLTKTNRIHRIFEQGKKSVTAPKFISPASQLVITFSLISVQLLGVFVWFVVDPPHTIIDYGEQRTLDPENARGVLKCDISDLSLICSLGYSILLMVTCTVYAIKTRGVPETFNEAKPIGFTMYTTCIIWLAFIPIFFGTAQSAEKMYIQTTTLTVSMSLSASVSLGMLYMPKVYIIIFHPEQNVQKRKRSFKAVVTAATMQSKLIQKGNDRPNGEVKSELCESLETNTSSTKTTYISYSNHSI
# Assay: rat mGluR8 modulators via GIRK flux, primary screen, cell-based, thallium flux, HTS (AID 488969)
# Conditions: HEK293 rat mGluR8, GIRK (G protein-gated inwardly rectifying potassium channel) thallium flux, FluoZin2; at 10 µM; stronger effect = higher value; submaximal glutamate (EC20) added with thallium
row,SMILES,z-score
1,CCC(=O)N1CCN(c2ccccc2NC(=O)COc2cccc(C)c2)CC1,13 (active)
2,CN(C)CCN1C(=O)c2oc3ccccc3c(=O)c2C1c1ccc(F)cc1 (centres undefined),1.86
3,CCOC(=O)c1cc(CC)sc1NC(=O)c1cc(OC)c(OC)c(OC)c1,0.399
4,CCOc1ccc(/C=C2\SC(=O)N(CCNC(=O)C3COc4ccccc4O3)C2=O)cc1OC (centres undefined),-0.337
5,CCN(CC)S(=O)(=O)c1ccc(N2CCCCC2)c(NC(=O)/C(C#N)=C/c2ccc(OC)cc2)c1,-0.0436
6,CC(C(=O)Nc1sc2c(c1C(=O)NCC1CCCO1)CCC2)N1C(=O)c2ccccc2C1=O (centres undefined),-1
7,Cc1ccc2[nH]c(=O)c(C(c3nnnn3C(C)(C)C)N3CCN(C(=O)c4ccco4)CC3)cc2c1 (centres undefined),-0.0115
8,O=C(O)c1ccc(CNCc2ccc(Cl)cc2Cl)cc1,-0.14
9,CCNC(=S)N(Cc1ccco1)Cc1cc2cc3c(cc2[nH]c1=O)OCCO3,0.158
10,CCCC(=O)Nc1nc2ccc3nc(C)sc3c2s1,-0.507
11,CC(/C=N/n1c(-c2cc(C)[nH]n2)n[nH]c1=S)=C\c1ccccc1,-0.302
12,CCOC(=O)/C(C#N)=C/NC(=O)NC(C)(C)C,0.141
13,COc1ccc(/C=C2\CCOC2=O)cc1,0.296
14,Cc1ccc(S(=O)(=O)Nc2ccccc2-c2ccccc2NS(=O)(=O)c2ccc(C)cc2)cc1,-0.159
15,Nc1cc(N)nc(SCC(=O)Nc2ccccc2)n1,-0.306
16,CC(=O)N1CCN=C1SCc1ccc(Br)cc1,2.58
17,O=[N+]([O-])c1ccc(NC(=S)NCCc2ccc(F)cc2)cc1,1.65
18,Cc1ccc(/C=N/n2c(-c3cccnc3)n[nH]c2=S)s1,-0.311
19,Cc1ccccc1NC1C=CS(=O)(=O)C1 (centres undefined),-0.358
20,Cc1ccc(NC(=O)CN2CCC(C(=O)c3ccc4c(c3)OCCO4)CC2)cc1,-0.152
21,O=C1c2ccccc2C(=O)N1CNc1ccccc1,0.141
22,CC(C)n1c2ccccc2c2cc([N+](=O)[O-])ccc21,-0.11
23,COc1ccc(/C=C/C(=O)NC(C)C)cc1Br,-0.339
24,O=S(=O)(Nc1cc(Sc2cccc3cccnc23)c(O)c2ccccc12)c1ccc(F)cc1,5.2 (active)
25,CC(c1ccco1)N(C(=O)c1ccccc1NS(=O)(=O)c1ccc(Cl)cc1)c1ccccn1 (centres undefined),-0.362
26,CCN(CC)S(=O)(=O)c1ccc2c(c1)nc(CCC(=O)Nc1cccc(C(F)(F)F)c1)n2CC,-0.277
27,CC(OC(=O)CCCN1C(=O)c2ccccc2C1=O)C(=O)Nc1ncc(Cl)cc1Cl (centres undefined),2.08

row,SMILES,z-score
1,CCCn1c(SCC(=O)/C(C#N)=C(\C)N)n[nH]c1=O,-0.649
2,O=C(CSCc1ccc(F)cc1)Nc1ccccc1,0.0848
3,Cc1ccc(C(O)CN2C3=NCCCN3c3ccccc32)cc1 (centres undefined),1.16
4,Cc1ccnc(NC(=S)NC(=O)c2ccco2)c1,2
5,Cc1ccccc1NC(=O)COC(=O)/C=C/c1cn(-c2ccccc2)nc1-c1cccnc1,-0.0968
6,OCCN(Cc1ccccc1)CC1CCCCC1,0.614
7,Clc1ccc(C(c2ccccc2)N2CCNCC2)cc1 (centres undefined),2.16
8,COc1ccccc1Nc1nc(N)nc(CN2CCC(Cc3ccccc3)CC2)n1,0.165
9,CC(C)n1c(O)c(N=Nc2ccc(Cl)nn2)c2ccccc21,3.42 (active)
10,O=C(Nc1nnc(-c2ccc(Cl)cc2)o1)NC1CCCCC1,-0.0226
11,O=[N+]([O-])c1cc(C(F)(F)F)ccc1N1CCN(S(=O)(=O)c2ccc3ccccc3c2)CC1,-0.295
12,CC(=O)c1cccc(NC(=S)NC(=O)c2ccccc2Cl)c1,1.17
13,CCn1c(C(=O)N2CCC(C(=O)N3CCN(c4ccccn4)CC3)CC2)cc2sccc21,0.181
14,COCC(=O)n1nc(NCc2ccc(OC)cc2)nc1NCc1ccc(OC)cc1,-0.00999
15,O=S(=O)(c1cccc(NC(=S)N2CCN(c3ccccc3)CC2)c1)C(F)F,-0.245
16,Cn1c(=O)[nH]c(=O)c2c1nc(Br)n2CCCSc1nc2ccccc2o1,-0.621
17,COc1ccc(Nc2nc(N)nc(CSc3nnc(C)s3)n2)cc1,2.42
18,CCCCN(C)S(=O)(=O)c1ccc(C(=O)Nc2nnc(-c3cccs3)o2)cc1,7.18 (active)
19,O=[N+]([O-])c1ccc(Cl)c(/C=N/NC(=S)Nc2ccccc2)c1,1.33
20,O=C(Oc1c(Cl)cc(Cl)c2cccnc12)N1CCOCC1,-0.0144
21,CC(=O)c1ccc(OC(=O)N(c2ccccc2)c2ccccc2)cc1,2.99
22,Cc1ccc(/C=C(\C#N)c2nc3ccccc3[nH]2)s1,-0.0719
23,O=C(Nc1ccccc1)c1ccc(N2CCN(c3ccccc3)CC2)c(S(=O)(=O)N2CCOCC2)c1,-0.142
24,CCOC(=O)c1sc(NC(=O)COC(=O)c2ccco2)nc1C,0.0458
25,C=CCNC(=O)NC(=O)COC(=O)CCCSc1nc2ccccc2[nH]1,-0.828
26,O=C(CCNS(=O)(=O)c1ccc2c(c1)CCC(=O)N2)NCc1cccnc1,-0.489
27,CCCCn1c(CN2CCN(c3ccc(F)cc3)CC2)nc2c1c(=O)n(C)c(=O)n2C,-0.751

row,SMILES,z-score
1,Nc1nc(NCc2ccccc2)nc(NCc2ccccc2)c1[N+](=O)[O-],-0.14
2,Cc1cccc(-n2c(SCC(=O)Nc3ncc(Cl)cc3Cl)nc3ccccc32)c1,-0.585
3,COC(=O)c1ccc(C(=O)OC)c(NC(=O)COC(=O)CC2CC3CCC2C3)c1 (centres undefined),-0.338
4,Cc1ccc(C(=O)N2CC(C)OC(C)C2)c(Cl)c1 (centres undefined),-0.0463
5,CCCC(=O)n1nc(-c2ccccc2)nc1N,9.34 (active)
6,COc1ccccc1C(O)Cc1nc2ccccc2n1C (centres undefined),-0.393
7,Cc1ccc(NC(=O)NC(=S)NC(=O)c2ccccc2)cc1,1.68
8,O=C(c1ccccc1)N1CCN(Cc2ccccc2)CC1,-0.853
9,O=[N+]([O-])c1cc(/C=N/N2CCN(c3ccccc3)CC2)ccc1Cl,2.02
10,O=C(N/N=C/C=C/c1ccccc1)c1cccc(Br)c1,0.831
11,CC(C)NC(=O)c1ccc2c(=O)n(Cc3ccco3)c(=S)[nH]c2c1,0.167
12,CCCCNc1c2c3c(cccc3n(C)c1=O)C(=O)c1ccccc1-2,16.2 (active)
13,CC(NC(=O)C1CCN(S(=O)(=O)c2cc([N+](=O)[O-])ccc2Cl)CC1)c1ccccc1 (centres undefined),-0.238
14,Cc1nn(-c2ccccc2)c(N2CCCC2)c1/C=N/NC(=S)Nc1ccccc1F,2.42
15,CCCCn1c(SCC(=O)Nc2cc(C)on2)nnc1-c1ccco1,1.3
16,COc1ccc2nc(N)sc2c1,0.0701
17,O=C1CCC(=O)N1OCCCOc1ccc(Br)cc1Cl,0.401
18,O=C(Cc1cccs1)Nc1nnc(CCc2ccccc2)s1,0.238
19,CCCCC1(O)CC(C(F)(F)F)=NN1C(=O)COc1ccccc1 (centres undefined),0.45
20,CC(=O)c1ccc(NC2OC(C)C(O)C(O)C2O)cc1 (centres undefined),0.292
21,CN1CCN(Cc2cccc(Oc3ccc(Cl)cc3)c2)CC1,4 (active)
22,Cc1ccc(SCCC(=O)Nc2ccc(Br)c(C)c2)cc1,-0.0218
23,Cc1ccnc2nc(C(=O)Nc3nnc(CC(C)C)s3)nn12,-0.0103
24,CC(C)CNC(=S)NC(=O)c1ccc([N+](=O)[O-])cc1,6.28 (active)
25,Cc1sc2ncn(CC(=O)NCCc3ccccc3)c(=O)c2c1C,0.251
